# Values without a mark were called inactive. Inconclusive results are not listed. Entries that show only a call come without a potency. Active and inactive are the calls of the source. Unless noted, calls come from the whole dose curve; as a rule, active = well fitted curve in the direction sought with a large enough effect in the repeat runs; inconclusive = weak or mixed curves; inactive = no such curve, though single readings can be large; an effect the other way counts as inactive or inconclusive.
# Key:
# [1] = A CellTox Green Cytotoxicity Assay to monitor cytotoxicity in HepG2 cells - 0 hour (AID 1224882); note: nearly all actives have a fitted effect of over 35% in size; note: potency is the fitted concentration of half-maximal effect
# Outline: (§1)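 Using 1536-well format, dye-containing HepG2 suspension was seeded, allowed 5 h at 37 C/5% CO2, dosed by pintool with compounds, positive and negative controls, and imaged for fluorescence across 40 h.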
# [2] = A CellTox Green Cytotoxicity Assay to monitor cytotoxicity in HepG2 cells - 32 hour (AID 1224883); note: nearly all actives have a fitted effect of over 50% in size; note: potency is the fitted concentration of half-maximal effect
# Outline: as §1
# [3] = A CellTox Green Cytotoxicity Assay to monitor cytotoxicity in HEK293 cells - 8 hour (AID 1224884); note: nearly all actives have a fitted effect of over 35% in size; note: potency is the fitted concentration of half-maximal effect
# Outline: (§2)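 Fluorescence intensity, read at 0, 8, 16, 24, 32 and 40 h of compound treatment, reflected dye binding to DNA of dead HEK293 cells; compounds (23 nL, DMSO) were added 5 h after plating cells with reagent.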
# [4] = qHTS RealTime-Glo MT Cell Viability Assay in HepG2 cells - 16 hour (AID 1224885); note: nearly all actives have a fitted effect of over 50% in size
# Outline: (§3)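 qHTS, HepG2, 600 cells/well, RealTime-Glo (NanoLuc + prosubstrate) added with cells; 5 h preincubation; DMSO compound addition; 37 C; luminescence at 0/8/16/24/32/40 h.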
# [5] = qHTS RealTime-Glo MT Cell Viability Assay in HEK293 cells - 24 hour (AID 1224886); note: nearly all actives have a fitted effect of over 50% in size; note: potency is the fitted concentration of half-maximal effect; for activity change, negative = cytotoxicity: top concentration of the series differs between compounds
# Outline: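 Assay medium contained NanoLuc luciferase plus cell-permeant prosubstrate, added with HEK293 cells at 600 cells/well. After 5 h at 37 C/5% CO2 compounds were added; plates stayed at 37 C for 40 h with serial luminescence reads.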
# [6] = qHTS RealTime-Glo MT Cell Viability Assay in HEK293 cells - 8 hour (AID 1224887); note: nearly all actives have a fitted effect of over 50% in size; note: potency is the fitted concentration of half-maximal effect; for activity change, negative = cytotoxicity: top concentration of the series differs between compounds
# Outline: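 Viable HEK293 cells reduce a cell-permeant prosubstrate; the product diffuses out and is consumed by NanoLuc in the medium to give light. Compounds went in after a 5 h incubation and plates were read over the treatment course.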
# [7] = A CellTox Green Cytotoxicity Assay to monitor cytotoxicity in HEK293 cells - 16 hour (AID 1224888); note: nearly all actives have a fitted effect of over 35% in size; note: potency is the fitted concentration of half-maximal effect
# Outline: as §2
# [8] = qHTS RealTime-Glo MT Cell Viability Assay in HepG2 cells - 0 hour (AID 1224889); note: nearly all actives have a fitted effect of over 50% in size
# Outline: as §3
# [9] = A CellTox Green Cytotoxicity Assay to monitor cytotoxicity in HepG2 cells - 8 hour (AID 1224890); note: nearly all actives have a fitted effect of over 45% in size; note: potency is the fitted concentration of half-maximal effect
# Outline: as §1
# [10] = qHTS assay to identify small molecule antagonists of the estrogen receptor alpha (ER-alpha) signaling pathway using the BG1 cell line in the presence of 0.1 nM 17-beta-estradiol - cell viability counter screen (AID 1259241); note: nearly all actives have a fitted effect of over 40% in size
# Outline: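 Cells were plated and left 24 hr, compounds in DMSO were pinned in, 17beta-estradiol was added to 0.1 nM final, and after 22 hr CellTiter-Fluor reagent was added for 30 min before fluorescence was read.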
# [11] = qHTS assay to identify small molecule antagonists of the androgen receptor (AR) signaling pathway using the MDA cell line in the presence of 0.5 nM R1881 - cell viability counter screen (AID 1259242); note: nearly all actives have a fitted effect of over 45% in size
# Outline: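 Viability of MDA-kb2 cells was multiplexed with the luciferase AR readout; after 16 hr with compounds and R1881 at 0.5 nM final, CellTiter-Fluor fluorescence was recorded.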
# [12] = biological target: Estrogen receptor (Homo sapiens) (UniProt P03372); assay: qHTS assay to identify small molecule antagonists of the estrogen receptor alpha (ER-alpha) signaling pathway using the BG1 cell line in the presence of 0.1 nM 17-beta-estradiol (AID 1259244); note: nearly all actives have a fitted effect of over 50% in size
# Outline: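 Estradiol at 0.1 nM (final) stimulates the endogenous ER-alpha of VM7Luc4E2 cells carrying an ERE-driven luciferase; compounds are co-incubated 22 h at 37C and luciferase output quantified by luminescence.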
# [13] = qHTS assay to identify small molecule HDAC inhibitors (AID 1259364); note: potency is the fitted concentration of half-maximal effect;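 note: wild-type HCT-116 cells with endogenous class I/II HDAC activity; nearly all actives have a fitted effect of over 45% in size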; for activity change, negative = inhibition: top concentration of the series differs between compounds
# Outline: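 Read-out: luminescence of HDAC-Glo I/II reagent, 30 min RT, reflecting class I/II deacetylase activity in whole HCT-116 cells pre-exposed 2 h to DMSO-dissolved compounds.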
# [14] = qHTS assay to identify small molecule HDAC inhibitors - cell viability counter screen (AID 1259365)
# Outline: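 Counter screen in wild-type HCT-116 cells: compounds dissolved in DMSO are pin-transferred onto overnight-plated cells and left 2hr at 37C. ATP-based CellTiter-Glo luminescence then measures viable cells.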
# [15] = qHTS assay to identify small molecule agonists of the sonic hedgehog signaling (Shh) pathway - cell viability counter screen (AID 1259366); note: nearly all actives have a fitted effect of over 50% in size; note: potency is the fitted concentration of half-maximal effect
# Outline: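 Cells are plated at 2,000 per well and left 4hr at 37C, 5% CO2 before compound addition. After 23hr of treatment, CellTiter-Fluor reagent is added for 1hr at 37C and fluorescence is measured.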
# [16] = qHTS assay to identify small molecule antagonists of the sonic hedgehog signaling (Shh) pathway - cell viability counter screen (AID 1259367); note: nearly all actives have a fitted effect of over 55% in size; note: potency is the fitted concentration of half-maximal effect
# Outline: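 Using CellTiter-Fluor, viability of Gli1-Luc reporter 3T3 cells is read by fluorescence in the wells used for the Shh luciferase assay. Treatment lasts 23 hr with conditioned medium, then reagent 1 hr at 37C.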
# [17] = qHTS assay to identify small molecule agonists of the sonic hedgehog signaling (Shh) pathway (AID 1259368; calls by dose curve;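 note: NIH/3T3-derived 3T3Gli1-Luc cells carrying a stable Gli1-driven firefly luciferase reporter; series mostly up to about 92 µM; nearly all actives have a fitted effect of over 15% in size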)
# Outline: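 A Gli1 transcriptional response element controlled firefly luciferase in 3T3Gli1-Luc cells. Compounds and a positive control were added 4 hr after plating, and cells were incubated a further 24 hr at 37 C before luminescence detection.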
# [18] = qHTS assay to identify small molecule phospholipidosis (PLD) inducers (AID 1259344; active = well fitted curve in the direction sought with a large enough effect; an effect the other way counts as inactive or inconclusive)
# Outline: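 Fluorescent phospholipid staining (LipidTOX Red) measured by automated microscopy in fixed HepG2 cells after 24 h treatment; nuclei counterstained with Hoechst 33342; amiodarone as reference inducer.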
# [19] = qHTS assay to identify small molecule antagonists of the sonic hedgehog signaling (Shh) pathway (AID 1259369; calls by dose curve; note: nearly all actives have a fitted effect of over 45% in size; note: potency is the fitted concentration of half-maximal effect)
# Outline: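 For antagonist detection, the reporter line received test compounds together with conditioned medium, incubated 24hr at 37 C, 5% CO2, then luminescence was recorded following 30min room-temperature luciferase reagent incubation.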
# Sequence of Estrogen receptor (Homo sapiens) (P03372 whole entry, looked up): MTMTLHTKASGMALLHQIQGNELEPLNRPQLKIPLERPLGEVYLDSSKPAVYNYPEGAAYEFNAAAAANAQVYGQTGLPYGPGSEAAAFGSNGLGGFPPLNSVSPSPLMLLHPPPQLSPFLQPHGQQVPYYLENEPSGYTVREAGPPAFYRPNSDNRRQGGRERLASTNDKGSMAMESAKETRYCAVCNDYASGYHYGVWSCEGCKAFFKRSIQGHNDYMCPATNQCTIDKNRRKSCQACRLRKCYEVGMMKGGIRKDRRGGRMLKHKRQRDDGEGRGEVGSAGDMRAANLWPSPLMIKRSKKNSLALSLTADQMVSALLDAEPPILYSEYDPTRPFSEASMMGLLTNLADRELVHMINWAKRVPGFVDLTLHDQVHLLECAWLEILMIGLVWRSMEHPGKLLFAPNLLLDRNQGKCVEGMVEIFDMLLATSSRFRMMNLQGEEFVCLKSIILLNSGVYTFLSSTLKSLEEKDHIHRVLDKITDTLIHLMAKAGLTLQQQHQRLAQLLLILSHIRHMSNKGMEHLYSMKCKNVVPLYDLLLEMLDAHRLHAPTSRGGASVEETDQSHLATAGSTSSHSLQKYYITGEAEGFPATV
smiles,measurement,setting,value
COc1ccnc2c1CCCCC2S(=O)c1nc2ccccc2[nH]1 (configuration not stated),Potency,[1],inactive
same,Potency,[2],inactive
same,Potency,[3],inactive
same,outcome,[4],inactive
same,Potency,[5],6.01 µM (active)
same,Potency,[6],8.49 µM (active)
same,Potency,[7],inactive
same,Potency,[8],inactive
same,Potency,[9],inactive
same,Potency,[10],inactive
same,Potency,[11],inactive
same,Potency,[12],inactive
same,Potency,[13],inactive
same,outcome,[14],inactive
same,Potency,[15],inactive
same,Potency,[16],inactive
same,Potency,[17],inactive
OCCc1ccncc1,Potency,[1],inactive
same,Potency,[2],inactive
same,Potency,[3],inactive
same,outcome,[4],inactive
same,Potency,[5],inactive
same,Potency,[6],inactive
same,Potency,[7],inactive
same,Potency,[8],inactive
same,Potency,[9],inactive
same,Potency,[10],inactive
same,Potency,[11],inactive
same,Potency,[12],inactive
same,Potency,[13],inactive
same,outcome,[14],inactive
same,Potency,[15],inactive
same,Potency,[16],inactive
COc1cc(C)c(Cc2cnc(N)nc2N)cc1OC,Potency,[1],inactive
same,Potency,[2],inactive
same,Potency,[3],inactive
same,outcome,[4],inactive
same,Potency,[5],inactive
same,Potency,[6],inactive
same,Potency,[7],inactive
same,Potency,[8],inactive
same,Potency,[9],inactive
same,Potency,[10],inactive
same,Potency,[11],inactive
same,Potency,[12],inactive
same,Potency,[18],inactive
same,Potency,[13],inactive
same,outcome,[14],inactive
same,Potency,[15],inactive
same,Potency,[16],inactive
same,Potency,[17],inactive
COC(=O)Cc1cccc2ccccc12,Potency,[1],inactive
same,Potency,[2],inactive
same,Potency,[3],inactive
same,outcome,[4],inactive
same,Potency,[5],inactive
same,Potency,[6],inactive
same,Potency,[7],inactive
same,Potency,[8],inactive
same,Potency,[9],inactive
same,Potency,[10],inactive
same,Potency,[11],inactive
same,Potency,[12],inactive
same,Potency,[13],inactive
same,outcome,[14],inactive
same,Potency,[15],inactive
same,Potency,[16],inactive
same,Potency,[17],inactive
same,Potency,[19],inactive
CCCCOc1ccc(N)cc1,Potency,[1],inactive
same,Potency,[2],inactive
same,Potency,[3],inactive
same,outcome,[4],inactive
same,Potency,[5],inactive
same,Potency,[6],inactive
same,Potency,[7],inactive
same,Potency,[8],inactive
same,Potency,[9],inactive
same,Potency,[10],inactive
same,Potency,[11],inactive
same,Potency,[12],inactive
same,Potency,[13],inactive
same,outcome,[14],inactive
same,Potency,[15],inactive
same,Potency,[16],inactive
same,Potency,[17],inactive
same,Potency,[19],inactive
CC(C)Oc1ccccc1O,Potency,[1],inactive
same,Potency,[2],inactive
same,Potency,[3],inactive
same,outcome,[4],inactive
same,Potency,[5],inactive
same,Potency,[6],inactive
same,Potency,[7],inactive
same,Potency,[8],inactive
same,Potency,[9],inactive
same,Potency,[10],inactive
same,Potency,[11],inactive
same,Potency,[12],inactive
same,Potency,[13],inactive
same,outcome,[14],inactive
same,Potency,[15],inactive
same,Potency,[16],inactive
same,Potency,[19],inactive
COc1ccc(C(=O)Nc2ccccc2)cc1[N+](=O)[O-],Potency,[1],inactive
same,Potency,[2],inactive
same,Potency,[3],inactive
same,outcome,[4],inactive
same,Potency,[5],24.7 µM (active)
same,Potency,[6],24.7 µM (active)
same,Potency,[7],inactive
same,Potency,[8],inactive
same,Potency,[9],inactive
same,Potency,[10],inactive
same,Potency,[11],inactive
same,Potency,[12],inactive
same,Potency,[13],24.5 µM (active)
same,outcome,[14],inactive
same,Potency,[15],inactive
same,Potency,[16],inactive
same,Potency,[17],inactive
CC(=O)Nc1cccc(N)c1,Potency,[1],inactive
same,Potency,[2],inactive
same,Potency,[3],inactive
same,outcome,[4],inactive
same,Potency,[5],inactive
same,Potency,[6],inactive
same,Potency,[7],inactive
same,Potency,[8],inactive
same,Potency,[9],inactive
same,Potency,[10],inactive
same,Potency,[11],inactive
same,Potency,[12],inactive
same,Potency,[13],inactive
same,outcome,[14],inactive
same,Potency,[15],inactive
same,Potency,[16],inactive
same,Potency,[17],inactive
same,Potency,[19],inactive
COC=O,cytotoxicity,[1],0.137% [at 6.97 µM]
same,cytotoxicity increase,[2],-4.32% [at 6.97 µM]
same,cytotoxicity increase,[3],-11.8% [at 6.97 µM]
same,"activity change, negative = cytotoxic",[4],5.42% [at 6.97 µM]
same,"activity change, negative = cytotoxicity",[5],14.1% [at 6.97 µM]
same,"activity change, negative = cytotoxicity",[6],3.22% [at 6.97 µM]
same,activity change,[7],"-10.1% [at 6.97 µM, hits give high values]"
same,"activity change, negative = cytotoxicity",[8],-11.5% [at 6.97 µM]
same,cytotoxicity increase,[9],-0.393% [at 6.97 µM]
same,"activity change, negative = cytotoxicity",[10],7.16% [at 8.39 µM]
same,"viability change, negative = cytotoxic",[11],2.17% [at 8.39 µM]
same,"activity change, negative = inhibition",[12],-1.73% [at 8.39 µM]
same,"activity change, negative = inhibition",[13],0.883% [at 8.39 µM]
same,"activity change, negative = cytotoxicity",[14],-4.91% [at 8.39 µM]
same,"viability change, negative = cytotoxic",[15],14% [at 8.39 µM]
same,"viability change, negative = cytotoxic",[16],5.98% [at 8.39 µM]
same,activity change,[17],"-3.86% [at 8.39 µM, hits give high values]"
same,"activity change, negative = inhibition",[19],0% [at 8.39 µM]
OCC(O)c1ccccc1 (configuration not stated),Potency,[1],inactive
same,Potency,[2],inactive
same,Potency,[3],inactive
same,outcome,[4],inactive
same,Potency,[5],inactive
same,Potency,[6],inactive
same,Potency,[7],inactive
same,Potency,[8],inactive
same,Potency,[9],inactive
same,Potency,[10],inactive
same,Potency,[11],inactive
same,Potency,[12],inactive
same,Potency,[13],inactive
same,outcome,[14],inactive
same,Potency,[15],inactive
same,Potency,[16],inactive
same,Potency,[17],inactive
same,Potency,[19],inactive
Cc1ccc2c(Cl)cc(Cl)c(O)c2n1,Potency,[1],inactive
same,Potency,[2],inactive
same,Potency,[3],inactive
same,outcome,[4],inactive
same,Potency,[5],inactive
same,Potency,[6],inactive
same,Potency,[7],inactive
same,Potency,[8],inactive
same,Potency,[9],inactive
same,Potency,[10],inactive
same,Potency,[11],inactive
same,Potency,[12],inactive
same,PLD induction,[18],0.648% [at 1.53 µM]
same,Potency,[13],inactive
same,outcome,[14],inactive
same,Potency,[15],inactive
same,Potency,[16],inactive
same,Potency,[17],inactive
CCCCCCCCCCCCCCCCN,Potency,[1],21.3 µM (active)
same,Potency,[2],23.9 µM (active)
same,Potency,[3],19 µM (active)
same,outcome,[4],inactive
same,Potency,[5],inactive
same,Potency,[6],inactive
same,Potency,[7],19 µM (active)
same,Potency,[8],inactive
same,Potency,[9],21.3 µM (active)
same,Potency,[10],inactive
same,Potency,[11],inactive
same,Potency,[12],inactive
same,Potency,[18],inactive
same,Potency,[13],inactive
same,outcome,[14],inactive
same,Potency,[15],inactive
same,Potency,[16],inactive
same,Potency,[17],inactive
same,Potency,[19],inactive
O=C(Nc1ccccc1)c1cc([N+](=O)[O-])ccc1Cl,Potency,[1],inactive
same,Potency,[2],inactive
same,Potency,[3],inactive
same,outcome,[4],inactive
same,Potency,[5],inactive
same,Potency,[6],inactive
same,Potency,[7],inactive
same,Potency,[8],inactive
same,Potency,[9],inactive
same,Potency,[10],inactive
same,Potency,[11],inactive
same,Potency,[12],inactive
same,Potency,[13],inactive
same,outcome,[14],inactive
same,Potency,[15],61.1 µM (active)
same,Potency,[16],54.5 µM (active)
same,Potency,[17],inactive
same,Potency,[19],21.7 µM (active)
CC(O)CN (configuration not stated),Potency,[1],inactive
same,Potency,[2],inactive
same,Potency,[3],inactive
same,outcome,[4],inactive
same,Potency,[5],inactive
same,Potency,[6],inactive
same,Potency,[7],inactive
same,Potency,[8],inactive
same,Potency,[9],inactive
same,Potency,[10],inactive
same,Potency,[11],inactive
same,Potency,[12],inactive
same,Potency,[13],inactive
same,outcome,[14],inactive
same,Potency,[15],inactive
same,Potency,[16],inactive
same,Potency,[17],inactive
